Laboratory results reported in PubChem BioAssay (NCATS).
Results filed as inconclusive are left out. A call without a number means that no potency is given here. Calls of active or inactive are those of the source. Calls come from the whole dose curve; as a rule, active = well fitted cell-killing curve with a large enough effect; inconclusive = small, poorly fitted or top-dose-only effect; inactive = flat fitted curve, though single readings scatter. Numbered stars: 1 amine (or outer) side, 2 acyl side, 3 side chain; on linkers, the order of the positions; unused ones are H or OH. Bridge positions count the residues as written; N and C are the ends. Square brackets hold non-standard residues; d marks the D form. Peptide text beside a SMILES is read from it. I, II: the chains in the order shown. Actinocin(9to1) = Cc1c2oc3c(C)ccc(C(=O)[*:1])c3nc-2c(C(=O)[*:2])c(N)c1=O; NMeV = CN[C@H](C(=O)O)C(C)C; Sar = CNCC(=O)O

Experiment: Cell Viability - LYMP1-002 - Assay at 40 hr (AID 994); note: nearly all actives have a fitted effect of over 60% in size
Details: LYMP1-002 lymphoblastoid cell viability; series mostly up to 92.2 µM
Excerpt: NIH Chemical Genomics Center [NCGC]
NIH Molecular Libraries Screening Centers Network [MLSCN]
National Institutes of Environmental Health Sciences [NIEHS]
National Toxicology Program [NTP]
We have developed a 1536-well cell-based assay for quantitative high throughput screening (qHTS) against a number of cell lines to determine in vitro cytotoxicity of small molecules. This particular assay uses a human lymphoblastoid cell line (LYMP1-002) purchased from Coriell Institute for Medical Research.
NCGC Assay Protocol Summary:
The CellTiter-Glo luminescent cell viability assay (Promega) is a homogeneous method to measure the number of viable cells in culture. The end point readout of this assay is based on quantitation of intracellular ATP, an indicator of metabolic activity, using the luciferase reaction. Luciferase catalyzes the oxidation of beetle Luciferin to oxyluciferin and light in the presence of ATP. The luminescent signal is proportional to amount of ATP present.
Using the CellTiter-Glo luminescent cell viability assay, the amount of cellular ATP was measured in the lymphoblastoid cell line with complete culture medium following compound treatment for 40 hours. The assay was performed in opaque white Kalypsys 1536-well plates. In the screen, tetraoctylammonium bromide was used as positive control. Library compounds were measured for their ability to cause acute toxicity in the cell line, as reflected by a decrease in intracellular ATP levels, in a concentration-dependent manner. […] AC50 values were determined from concentration-response data modeled with the standard Hill equation.
qHTS protocol for CellTiter Glo lymphoblastoid cellular assay
[Step] [Parameter] [Value] [Description]
1. Reagent; 5 uL; 2500 lymphoblastoid cells/well
2. Time; 5 hr; 37 C incubation
4. Controls; 23 nL; Tetraoctylammonium bromide 6.4pM to 92 uM
5. Time; 40 hr; 37 C incubation
6. Reagent; 5 uL; CellTiter Glo reagent
7. Time; 30 min; Room Temperature
8. Detection; Luminescence; Viewlux plate reader
Keywords: cell viability, cytotoxicity, lymphoblastoid cell line, luminescence, NTPHTS, NTPHTS_NCGC, NIEHS, DSSTox, MLSMR, MLSCN, NIH Roadmap, qHTS, NCGC
Potency is the fitted concentration of half-maximal effect.

| Structure (SMILES) | Potency |
| --- | --- |
| COc1cccc2c1C(=O)c1c(O)c3c(c(O)c1C2=O)C[C@@](O)(C(C)=O)C[C@@H]3O[C@H]1C[C@H](N)[C@H](O)[C@H](C)O1 | 1 µM (active) |
| Oc1c(I)cc(Cl)c2cccnc12 | 50.1 µM (active) |
| Cc1c2oc3c(C)ccc(C(=O)N[C@@H]4C(=O)N[C@H](C(C)C)C(=O)N5CCC[C@H]5C(=O)N(C)CC(=O)N(C)[C@@H](C(C)C)C(=O)O[C@@H]4C)c3nc-2c(C(=O)N[C@@H]2C(=O)N[C@H](C(C)C)C(=O)N3CCC[C@H]3C(=O)N(C)CC(=O)N(C)[C@@H](C(C)C)C(=O)O[C@@H]2C)c(N)c1=O (I: T[dV]P[Sar][NMeV] / II: T[dV]P[Sar][NMeV]; ester I:1-I:C, II:1-II:C; linker I:N-II:N via Actinocin(9to1)) | 0.0032 µM (active) |
| CC/C(=C(/CC)c1ccc(O)cc1)c1ccc(O)cc1 | inactive |
| CC(O)C(=O)O (centres undefined) | inactive |
| CC(C)(C)CC(C)(C)c1ccc(OCCOCC[N+](C)(C)Cc2ccccc2)cc1 | 39.8 µM (active) |
| C[C@]12CC[C@@H]3c4ccc(O)cc4CC[C@H]3[C@@H]1CC[C@@H]2O | inactive |
| NC(=NCCCCCCN=C(N)/N=C(\N)Nc1ccc(Cl)cc1)/N=C(\N)Nc1ccc(Cl)cc1 | 39.8 µM (active) |
| Nc1ccc(C(=O)O)cc1 | inactive |
| CC(=O)Oc1ccc(C(c2ccc(OC(C)=O)cc2)c2ccccn2)cc1 | inactive |
| O=C1OC(c2ccc(O)cc2)(c2ccc(O)cc2)c2ccccc21 | inactive |
| COc1cccc2c1C(=O)c1c(O)c3c(c(O)c1C2=O)C[C@@](O)(C(=O)CO)C[C@@H]3O[C@H]1C[C@H](N)[C@H](O)[C@H](C)O1 | 0.794 µM (active) |
| CCCCCCc1ccc(O)cc1O | inactive |
| Oc1c(Cl)cc(Cl)cc1Sc1cc(Cl)cc(Cl)c1O | 50.1 µM (active) |
| CN(C)/N=N/c1nc[nH]c1C(N)=O | inactive |
| CC(=O)O[C@]1(C(C)=O)CC[C@H]2[C@@H]3C[C@H](C)C4=CC(=O)CC[C@]4(C)[C@H]3CC[C@@]21C | inactive |
| O=c1ccc2ccccc2o1 | inactive |
| C=CCc1ccc(O)c(OC)c1 | inactive |
| O=C(O)CCCCC(=O)O | inactive |
